The record followed here is PubChem BioAssay AID431 (Sanford-Burnham Center for Chemical Genomics, 2006).

The campaign covered roughly 63,000 compounds. About 1,100 (1.7%) were called active.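 How the source made its calls: active means compounds whose percent cytotoxicity in the single-dose primary screen, scaled between solvent and toxic-drug controls, exceeds 50; inactive means the rest.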 What follows is part of a selection rich in actives, with near analogues and random picks from the rest. Results with a measured potency or affinity are listed apart.

A short description of the assay: viability loss of HPDE-C7K cells – cell-based, fluorescence, HTS, primary screen (AID 431).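 Further: 0% = DMSO solvent wells and 100% = doxorubicin-treated wells.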 The following applies: HPDE-C7K KRASV12 cells, Alamar Blue viability, 48 h; at 10 µM; hits give high values. A general note: The colour change of resazurin is a common sign of viable cells or microbes.
With `CC(=O)Nc1ccc(S(=O)(=O)N2CCC(c3nc4ccccc4[nH]3)CC2)cc1`, the cytotoxicity was 10.6% (inactive).

For `COc1ccc(CCNc2ncnc3[nH]ncc23)cc1OC`, the cytotoxicity is -5.5% (inactive).

For `Cc1ccc(OCCn2c(C)c(/C=N/n3cnnc3)c3ccccc32)cc1`, the cytotoxicity was 41.7% (inactive).

As to `FC(F)(F)c1cccc(N2CCN(Cc3cccnc3)CC2)c1`, the cytotoxicity is 21.8% (inactive).

As for `CCOC(=O)C1=C(CSc2nc(C)ccc2C#N)OC(N)=C(C#N)C1c1cccc(OC)c1OC` (stereo not given), the cytotoxicity was 57.6% (active).

Take `Nc1nc2nonc2nc1N1CCCCC1`: the cytotoxicity was -2.7% (inactive).

For the compound `Cc1cc(C)nc(NCCCc2ccccc2)n1`, the cytotoxicity is -12.4% (inactive).

With `COc1cc(NS(=O)(=O)c2ccc(C)cc2)c2ncccc2c1`, the cytotoxicity was 69.8% (active).

For the compound `Cc1n[nH]c(C)c1S(=O)(=O)Nc1ccc2c(c1)OCCO2`, the cytotoxicity is 4.3% (inactive).

For `O=S(=O)(Nc1nc2ccccc2nc1NCc1ccco1)c1ccc(Cl)cc1`, the cytotoxicity is 20.9% (inactive).

Turning to `O=C(c1ccc(F)cc1)N(Cc1ccccc1)C1CCS(=O)(=O)C1` (stereo not given), the cytotoxicity was -7.8% (inactive).

As to `COC(=O)C1=C(C)N=C2SCCC(=O)N2C1c1cccs1` (stereo not given), the cytotoxicity is 12.3% (inactive).

As to `COc1ccc(-c2[nH]ncc2-c2cnc(C)s2)c(O)c1`, the cytotoxicity is 7.2% (inactive).

For the compound `CCOc1ccc2[nH]c(=O)c(CN(Cc3ccco3)C(=O)c3cccc(F)c3)cc2c1`, the cytotoxicity was 82% (active).

Consider `CC1CCc2nc(NC(=O)Cc3cccs3)sc2C1` (stereo not given), for which the cytotoxicity is -16% (inactive).

Take `COc1ccc(-n2nnnc2SCC(N)=O)cc1`: the cytotoxicity was -7.1% (inactive).

For `O=C(Nc1nccs1)c1ccc(COc2ccccc2Br)o1`, the cytotoxicity is 51% (active).

Take `O=C(O)c1[nH]c2ccc(Cl)cc2c1CC(=O)N1CCN(c2ccccc2)CC1`: the cytotoxicity was 8% (inactive).

As for `CCN1CCN(c2ncc3c(n2)CC(c2ccc(OC)c(OC)c2)CC3=O)CC1` (stereo not given), the cytotoxicity is 14.6% (inactive).

`CCCCn1c(SCC(=O)NCc2ccco2)nnc1-c1ccoc1C`: the cytotoxicity was -26.4% (inactive).

As to `CCSc1nnc(NC(=O)C(Cc2ccccc2)n2cccc2)s1` (stereo not given), the cytotoxicity was -0.8% (inactive).

As for `COC(=O)c1sc(Nc2ccccc2)nc1C`, the cytotoxicity was 0.2% (inactive).

As to `Cc1nnc2sc(-c3cc4ccccc4o3)nn12`, the cytotoxicity is 8.5% (inactive).

Consider `COc1cc2ccccc2cc1C(=O)N1CCN(C)CC1`, for which the cytotoxicity is -4.6% (inactive).

As for `CCCCCC(=O)Nc1cccc(-c2nc3ncccc3o2)c1`, the cytotoxicity was -7% (inactive).

Take `CC1CCN(S(=O)(=O)c2ccc(NC(=O)c3cccs3)cc2)CC1`: the cytotoxicity is 15.7% (inactive).

With `CCCc1cc(-c2[nH]ncc2-c2ccc(C(=O)OCC)o2)c(O)cc1O`, the cytotoxicity is 30.9% (inactive).

In the case of `O=C(CSc1nn(-c2ccccc2)c(=S)s1)Nn1cnnc1`, the cytotoxicity was -11.8% (inactive).

Take `CC(C)(C)C1CCc2nc(NC(=O)Cc3cn4ccsc4n3)sc2C1` (stereo not given): the cytotoxicity was 52.5% (active).

As for `O=C(Cc1cccs1)Nc1nc(-c2ccccc2)cs1`, the cytotoxicity is -14.2% (inactive).

On to `Oc1ccc(CN2CCCc3ccccc32)c2cccnc12`, for which the cytotoxicity is 36.7% (inactive).

Take `Fc1ccccc1CSc1nnnn1-c1ccc2c(c1)OCO2`: the cytotoxicity was 2.3% (inactive).

For the compound `O=C(O)c1cccc(S(=O)(=O)N2CCCC2)c1`, the cytotoxicity is -8.3% (inactive).

Consider `C=CCOC(=O)C1=C(C)NC(SCC(=O)Nc2ccc(C)c(Cl)c2)=C(C#N)C1c1ccco1` (stereo not given), for which the cytotoxicity is -1.3% (inactive).

For `CC(C)CCN1C(=O)c2ccc(C(=O)NCC3CCCO3)cc2C1=O` (stereo not given), the cytotoxicity was -6.8% (inactive).

Regarding `Cc1nc(N)sc1-c1csc(Nc2ccccn2)n1`, the cytotoxicity was -9.8% (inactive).

Regarding `COc1cc(Cl)c(C)cc1NC(=O)CSc1nc2ccccc2o1`, the cytotoxicity is -5.2% (inactive).

With `CN1C(=O)CSc2ccc(NC(=O)N3CCC(N4CCCCC4)CC3)cc21`, the cytotoxicity is -15.1% (inactive).

In the case of `CCOC(=O)c1ccc(CNC(=O)c2cc3cccc(OC)c3oc2=O)o1`, the cytotoxicity is -2.4% (inactive).

Regarding `Cc1c(C(=O)OC(C)C)[nH]c2c1C(=O)CCC2`, the cytotoxicity is 18% (inactive).

`Cc1ccc(S(=O)(=O)NC2CCOC(C)(C)C2)cc1` (stereo not given): the cytotoxicity is -15.4% (inactive).

With `COc1ccccc1N1C(=O)C2C3C=CC(C3)C2(C)C1=O` (stereo not given), the cytotoxicity was -3.4% (inactive).

Consider `CCOC(=O)C1=C(C)OC(N)=C(C#N)C1c1ccsc1` (stereo not given), for which the cytotoxicity was 9.1% (inactive).

For `CC(C)CCn1c(NCCc2ccccc2)nc2c1c(=O)n(C)c(=O)n2C`, the cytotoxicity was 0.9% (inactive).

With `COc1ccccc1/C=c1\sc2nc(-c3ccncc3)nn2c1=O`, the cytotoxicity is -13.5% (inactive).

For the compound `COc1ccc(S(=O)(=O)Cc2ccc(C(=O)NC3CC3)o2)cc1`, the cytotoxicity was -11.3% (inactive).

As to `N#C/C(C(N)=O)=c1/ccc2c(c1)N1C3=C(CCCC3)CC3CCCCC31N=2` (stereo not given), the cytotoxicity is 66.4% (active).

Consider `CCCCC(=O)Nc1ccc(C(=O)NCc2ccncc2)cc1`, for which the cytotoxicity was -7.4% (inactive).

In the case of `O=C(Cc1cccs1)NCc1ccc2c(c1)OCO2`, the cytotoxicity was -5.9% (inactive).

Consider `CCCCn1c(SCc2ncc(-c3ccccc3)o2)nc2cc(S(N)(=O)=O)ccc21`, for which the cytotoxicity was 53.1% (active).

Regarding `COC(=O)COc1ccc(S(=O)(=O)NCCC2=CCCCC2)cc1`, the cytotoxicity was -11.9% (inactive).

Take `Brc1ccc(-c2nnc(-c3ccc4c(c3)OCO4)o2)o1`: the cytotoxicity was -2% (inactive).

Consider `Cc1nn(-c2ccccc2)c(OC(=O)c2cccs2)c1S(=O)(=O)c1ccccc1`, for which the cytotoxicity was 1.2% (inactive).

For the compound `C=CCOC(=O)CC(NC(=O)c1ccccc1)c1ccccc1` (stereo not given), the cytotoxicity is -11.4% (inactive).

Consider `CCOc1cc(C)c(Cl)cc1S(=O)(=O)n1nnc2ccccc21`, for which the cytotoxicity is 52.2% (active).

With `COc1ccc(S(=O)(=O)Cc2ccc(C(=O)N3CCN(c4cccc(C)c4C)CC3)o2)cc1`, the cytotoxicity is 48.2% (inactive).

`CC(C)Oc1ccccc1C1CC(=O)Nc2cc3c(cc21)OCO3` (stereo not given): the cytotoxicity was 42.7% (inactive).

Turning to `CCCCN1Cc2cc(C(=O)c3cc(F)ccc3O)cnc2NC1=O`, the cytotoxicity is 6.7% (inactive).

Take `c1ccc(-c2nc(NCC3CCCO3)c3ccccc3n2)nc1` (stereo not given): the cytotoxicity was 9.5% (inactive).

For the compound `COc1cc(OC)cc(C(=O)Nc2ncc3c(n2)CC(C)CC3=O)c1` (stereo not given), the cytotoxicity is 18.9% (inactive).

As to `CC(C)(C#N)Nn1cnnc1`, the cytotoxicity is -13.8% (inactive).

With `CC(=O)C1=C(C)NC(SCC(=O)c2ccc(Cl)c(Cl)c2)=C(C#N)C1c1ccco1` (stereo not given), the cytotoxicity is 77.4% (active).

For the compound `c1ccc(Nc2nc(N3CCCCC3)nc(N3CCNCC3)n2)cc1`, the cytotoxicity was 75.8% (active).

As to `COC(=O)Nc1ccc(S(=O)(=O)N2CCN(C)CC2)cc1`, the cytotoxicity is 10.6% (inactive).

Take `CC1N=C2c3ccccc3N=C(SCc3cc(=O)n4cc(Cl)ccc4n3)N2C1=O` (stereo not given): the cytotoxicity is 5.7% (inactive).

`CC(=O)c1c(N2CCCCC2)nc(=O)n(-c2ccccc2)c1C`: the cytotoxicity is -16.3% (inactive).

With `C[C@]12CC[C@@H]3c4ccc(O)cc4CC[C@H]3[C@@H]1CC[C@@H]2OC(=O)CCC(=O)O`, the cytotoxicity is -1.7% (inactive).

For `NC(=O)c1ccsc1NC(=O)c1nc(-c2ccccc2)n(-c2ccccc2)n1`, the cytotoxicity was 9.4% (inactive).

`COc1ccc(CCN2C(=O)c3[nH]nc(-c4ccccc4O)c3C2c2cccc(O)c2)cc1OC` (stereo not given): the cytotoxicity is 63.4% (active).

Consider `C=CCOn1c(=O)c(=O)n(OCc2ccccc2)c2ccccc21`, for which the cytotoxicity is -23.8% (inactive).

Take `CC(OC(=O)C1CC=CCC1C(N)=O)C(Cl)=C(Cl)Cl` (stereo not given): the cytotoxicity was -9.4% (inactive).

For `COC(=O)c1c(NC(=O)c2ccc(Br)s2)sc2c1CCC2`, the cytotoxicity was 64.4% (active).

As for `O=C(Nc1c(C(=O)N2CCCCC2)cnn1-c1ccccc1)c1ccco1`, the cytotoxicity is -3.5% (inactive).

Turning to `CCC(C)NC(=O)c1c(N)n(/N=C/c2cccnc2)c2nc3ccccc3nc12` (stereo not given), the cytotoxicity is 51.8% (active).

Consider `O=C(Oc1cccc2c(OC(=O)N3CCOCC3)cccc12)N1CCOCC1`, for which the cytotoxicity was 6.1% (inactive).

For the compound `Cc1ccc2c(c1)[nH]c1c(N3CCN(Cc4ccc5c(c4)OCO5)CC3)ncnc12`, the cytotoxicity was 9.5% (inactive).

On to `CCOc1ccc(/C(O)=C2\C(=O)C(=O)N(CCN(C)C)C2c2cc(OC)ccc2OC)cc1Cl` (stereo not given), for which the cytotoxicity was -1.7% (inactive).

Consider `CC(=O)C(C(C)=O)c1c(Cl)c(O)c(O)c2c(C(=O)c3ccccc3)coc12`, for which the cytotoxicity is 76.1% (active).

On to `COc1ccccc1C(=O)N1CCN(c2cccc(Cl)c2)CC1`, for which the cytotoxicity is 31.3% (inactive).

Turning to `c1ccc(CN2CCN(c3ncnc4nc[nH]c34)CC2)cc1`, the cytotoxicity is -3.8% (inactive).

For `O=C1CN(C(=O)c2ccc(Br)o2)C(c2ccccc2)c2cc(F)ccc2N1` (stereo not given), the cytotoxicity is 3% (inactive).

For the compound `C=CCOC(=O)C1=C(C)NC(C)=C(C(=O)OCC=C)C1c1ccc(O)cc1`, the cytotoxicity is 1.1% (inactive).

Regarding `O=C(Nc1ccccc1N1CCN(C(=O)c2ccc(Cl)cc2)CC1)c1cc2ccccc2o1`, the cytotoxicity was 13.1% (inactive).

As to `O=C(COC(=O)C(O)c1ccccc1)c1ccc2c(c1)OCCO2` (stereo not given), the cytotoxicity was -14.7% (inactive).

As for `O=C(CCOc1ccccc1)OCC(=O)c1cc2ccccc2o1`, the cytotoxicity was -20.1% (inactive).

As to `CC1=CC(C)C2C(=O)N(CCC[N+](C)(C)C)C(=O)C2C1` (stereo not given), the cytotoxicity was 14.9% (inactive).

Consider `O=C(c1ccccc1F)N1CCN(c2cccc(C(F)(F)F)c2)CC1`, for which the cytotoxicity was -5.2% (inactive).

For `C=Cn1c(N2CCOCC2)nc2c1c(=O)[nH]c(=O)n2C`, the cytotoxicity was -2.9% (inactive).

With `O=S1(=O)CC(O)C(N2CCC(c3ccccc3)CC2)C1` (stereo not given), the cytotoxicity is -1.5% (inactive).

On to `COc1cccc(-n2ccnc2SCC(=O)Nc2nccs2)c1`, for which the cytotoxicity is -7.9% (inactive).

Turning to `O=C(c1ccccc1)c1coc2ccc(O)c(Cl)c12`, the cytotoxicity was -15% (inactive).

Take `O=C(CCC(=O)N(CC(=O)NC1CCCCC1)c1ccc2c(c1)OCO2)Nc1ccccn1`: the cytotoxicity is -8.1% (inactive).

Take `Cc1ccc(-n2c(SCC(=O)NCc3ccco3)nc3sc(C)c(C)c3c2=O)cc1`: the cytotoxicity is -4% (inactive).

`Nc1nc(-c2ccccc2)cc(C(F)(F)F)n1`: the cytotoxicity was -1.4% (inactive).

On to `Cc1nc2cc(C(F)(F)F)ccc2n1C1CCN(CC(=O)N2CCOCC2)CC1`, for which the cytotoxicity was -14.7% (inactive).

For the compound `COc1cc(C(=O)Nc2ccc(S(=O)(=O)N3CCCCC3C)cc2)cc(OC)c1OC` (stereo not given), the cytotoxicity was 0.7% (inactive).

For `Cc1nc2ccccn2c(=O)c1CCN1CCC(C(=O)c2ccc(F)cc2)CC1`, the cytotoxicity was 10.8% (inactive).

On to `COc1cccc(C2CC(c3ccc(C)cc3)Nc3nc(N)nn32)c1` (stereo not given), for which the cytotoxicity was 1.4% (inactive).

In the case of `CCOc1ccccc1N1CCN(c2nc3ccccc3nc2C(C#N)C(=O)OC(C)C)CC1` (stereo not given), the cytotoxicity was -18.6% (inactive).

As to `COc1ccc(CCNC(=O)CSc2nc(-c3ccco3)cc(C(F)(F)F)n2)cc1OC`, the cytotoxicity is -11.5% (inactive).
